Most compounds without a hit are left out; they make up all but 3.5% or so of the library.
FBW7 act: human FBW7 E3 ligase activation, primary screen; AlphaScreen FBW7–phospho-cyclin E peptide binding, activator screen; normalized activity (activation), % at 26.1 µM; AID 1259310; 0.13% of 650,000 active; Q969H0; in the data active = normalized activity above about 1.9%;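 also: purified mutant Fbw7 with reduced substrate affinity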
Target sequence (Q969H0 whole entry, looked up): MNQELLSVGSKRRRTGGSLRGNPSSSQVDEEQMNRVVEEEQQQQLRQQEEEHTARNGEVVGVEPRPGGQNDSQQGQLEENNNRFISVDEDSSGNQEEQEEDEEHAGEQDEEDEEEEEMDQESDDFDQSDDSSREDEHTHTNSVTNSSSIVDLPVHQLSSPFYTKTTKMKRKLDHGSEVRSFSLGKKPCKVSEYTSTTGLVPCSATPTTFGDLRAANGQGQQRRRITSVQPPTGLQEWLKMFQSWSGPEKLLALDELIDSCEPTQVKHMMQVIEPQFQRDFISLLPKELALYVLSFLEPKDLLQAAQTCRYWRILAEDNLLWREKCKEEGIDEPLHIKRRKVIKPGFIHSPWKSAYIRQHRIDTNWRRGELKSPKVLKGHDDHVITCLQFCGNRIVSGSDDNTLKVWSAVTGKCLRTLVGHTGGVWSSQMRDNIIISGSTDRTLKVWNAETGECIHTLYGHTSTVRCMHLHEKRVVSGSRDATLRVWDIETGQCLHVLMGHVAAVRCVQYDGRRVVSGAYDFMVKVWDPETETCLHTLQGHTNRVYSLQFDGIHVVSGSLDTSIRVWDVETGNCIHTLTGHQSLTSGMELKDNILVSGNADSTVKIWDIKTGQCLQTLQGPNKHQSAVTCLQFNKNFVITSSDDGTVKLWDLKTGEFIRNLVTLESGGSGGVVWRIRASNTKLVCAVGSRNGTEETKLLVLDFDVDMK
TEAD-YAP block: TEAD-YAP interaction inhibition; AID 1259422; 1.4% of 640,000 active; HEK-TIYL cells, TEAD-Gal4/YAP UAS-luciferase luminescence; inhibition, % at 9.12 µM; in the data active = inhibition above about 32%;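 also: 0% = median of test compound wells and 100% = reference inhibitor wells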
MITF inh: inhibitors of human MITF. AlphaScreen MITF homodimerization, bead proximity signal. inhibition, % at 2.6 µM. 0.91% of 650,000 active. AID 1259374; in the data active = inhibition above about 50%;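 also: 0% = vehicle wells with protein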
GPR151 activ: activates the human receptor GPR151. Q8TDV0. PathHunter beta-arrestin GPR151 cells, luminescence. activation, % at 11.2 µM. 1% of 650,000 active; in the data active = activation above about 4.9%;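 also: 0% = median of compound wells and 100% = cells with positive control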
* hit, by the source's call.

SMILES | FBW7 act | TEAD-YAP block | MITF inh | GPR151 activ
CCN(CC)c1nc(NCCc2ccc(O)cc2)nc(N2CCN(c3ccccn3)CC2)n1 | -0.3 | -1.8 | 0.5 | 0.3
O=C1C2CCCN2C(c2ccc([N+](=O)[O-])cc2)N1c1ccc(Cl)cc1 (configuration not stated) | 0.5 | 0.9 | 9.7 | -0.9
COc1ccccc1NC(=O)N1CCC(c2nc3ccc(C)cc3[nH]2)CC1 | 0.0 | 63.9* | -3.3 | 0.0
NC(C(=O)Nc1ccc(-c2ccnc3[nH]ccc23)cc1)c1ccc(Cl)cc1 (configuration not stated) | 0.1 | 8.5 | 11.4 | 0.0
O=C1CC(N2CCCC2)C(=O)N1c1ccc(Cl)cc1 (configuration not stated) | 0.0 | 0.8 | -2.4 | 0.3
C=CCn1c(SCC(=O)N2CCOCC2)nnc1-c1ccccc1O | 0.6 | -5.5 | 4.0 | -0.9
CCOc1ccccc1NC(=O)c1c(NC(=O)Cc2ccccc2)sc2c1CCC2 | 0.1 | 1.8 | -1.9 | 0.4
CC1CCc2cc(F)ccc2N1S(=O)(=O)c1c(N)n(C)c(=O)n(C)c1=O (configuration not stated) | 0.3 | -5.7 | -1.7 | -0.2
CCCCCCCc1c2c(C)c(C(=O)OCC)nc-2cc2n1CC(C)=C2C | -0.1 | 42.0* | 10.5 | 2.2
CC(=O)c1ccc(N2CCN(C(=O)c3ccccc3)CC2)cc1 | -0.2 | -6.7 | 13.2 | 0.7
COc1ccc2sc(N(Cc3cccnc3)C(=O)c3cccc(C)c3)nc2c1 | 0.0 | 40.0* | -9.0 | 2.2
CC(C)NC(=O)c1cc(=O)[nH]c2ccc(S(=O)(=O)N3CCCCCC3)cc12 | 0.5 | 4.3 | 10.4 | -1.0
CCOc1ccc(N(C(C)C(=O)Nc2cc(Cl)ccc2OC)S(C)(=O)=O)cc1 (configuration not stated) | 0.0 | 32.5* | 3.6 | 0.8
COc1ccc(C2Nc3ccc(C(=O)O)cc3C3C=CCC32)cc1 (configuration not stated) | -0.8 | -3.4 | 72.8* | 0.0
C=CCSc1nc2c(c(=O)[nH]c(=O)n2C)n1Cc1ccccc1Cl | 0.1 | -2.8 | 4.0 | 0.6
CCn1c(C)[n+](CCOC(C)=O)c2cc(Cl)c(Cl)cc21 | 0.0 | -5.6 | -1.2 | -0.1
CCCCCNC(=O)C(=O)NCC1CCCN1S(=O)(=O)c1ccc(C)cc1 (configuration not stated) | 0.1 | 49.1* | -3.4 | 0.8
CCOc1ccccc1C(=O)Nc1cc(NC(=O)c2ccccc2OCC)cc(C(=O)O)c1 | 0.1 | -6.1 | -1.2 | -0.4
CSc1cccc(CN2CCc3ccc(NC(=O)c4ccncc4)cc3C2)c1 | 0.1 | -6.6 | 13.6 | 1.1
Cc1ccc(-n2nnnc2Sc2ccc([N+](=O)[O-])cc2C#N)cc1 | -0.2 | 45.5* | 4.6 | -0.6
COC(=O)c1ccc(CSCC(=O)c2cc(C)n(CC3CCCO3)c2C)cc1 (configuration not stated) | -0.3 | 36.8* | 0.6 | 2.1
CC(=O)Nc1sc2c(c1C(c1cccnc1)N1CCCC1)CCCC2 (configuration not stated) | -0.2 | -45.9 | 0.3 | 1.6
CCC(=O)C(C#N)c1nnc(-c2ccccc2)s1 (configuration not stated) | 0.5 | 37.3* | -0.5 | -3.4
COc1cc([N+](=O)[O-])ccc1NC(=O)c1ccco1 | 0.0 | -6.6 | 11.8 | -1.0
CN(C)S(=O)(=O)c1ccc(Cl)c(C(=O)OCC(N)=O)c1 | -0.1 | -2.8 | 7.5 | 0.4
SMILES | FBW7 act | TEAD-YAP block | MITF inh | GPR151 activ
Clc1ccc(OCc2nc(-c3ccccn3)no2)c(Cl)c1 | -0.3 | 36.4* | 5.0 | -4.7
COc1cc(Nc2nc(NCCO)c3[nH]cnc3n2)cc(OC)c1OC | 0.2 | -9.8 | 20.5 | 3.0
Cc1cc(C(F)(F)F)c(C#N)c(SCc2nnc(-c3ccccc3)o2)n1 | -0.2 | 41.1* | -0.3 | -1.5
Cc1ccc(C)c(S(=O)(=O)Oc2ccccc2C(=O)OCC(=O)Nc2cc(C)on2)c1 | 0.0 | 38.7* | 1.7 | -0.4
Fc1ccc(C2C=C(c3cccnc3)Nc3nc4ccccc4n32)cc1 (configuration not stated) | -0.1 | -55.2 | 3.1 | -5.0
Cc1c(N=C2C(=O)N(CC(=O)O)c3ccccc32)c(=O)n(-c2ccccc2)n1C | 2.3* | 7.5 | 4.7 | -1.0
c1cncc(-c2ncc(-c3cnccn3)c(-c3ccncc3)n2)c1 | 0.9 | 8.7 | 20.1 | -0.4
CC(=O)c1c(C)[nH]c(C(=O)OCC(=O)Nc2cccc(S(=O)(=O)N3CCCC3)c2)c1C | -0.1 | 32.8* | 5.9 | 0.1
CCOc1ccc(C(=O)Nc2nc3ccccc3s2)cc1 | -0.1 | 56.5* | -2.6 | -6.5
COCCn1cnc2sc(C(=O)Nc3ccc(Cl)cn3)c(C)c2c1=O | 0.1 | -11.0 | 8.1 | 0.1
c1cncc(CNc2nc(NC3CC3)c3ncn(-c4ccsc4)c3n2)c1 | -0.1 | 39.9* | 7.1 | 0.5
Cc1ccc(-n2ncc3c(=O)n(CC(=O)Nc4ccc(C(N)=O)cc4)cnc32)c(C)c1 | -0.2 | -0.7 | 2.7 | -0.2
Cc1cc(C(=O)COC(=O)c2ccccc2O)c(C)n1Cc1cccs1 | 0.0 | 88.8* | -3.6 | -0.4
Cc1cc(/C=C2\SC(=O)N(C)C2=O)c(C)n1-c1ccc(O)cc1 | -0.4 | 78.6* | 10.9 | 0.1
Cc1nc(-c2ccccn2)cc(N2CCCCC2)n1 | -0.6 | 39.6* | -4.8 | 0.0
Cn1c(Nc2nc(NC3CC3)c3ncn(-c4ccccc4)c3n2)nc2ccccc21 | -0.2 | 46.5* | 13.4 | -0.1
CC(=O)Nc1ccc(NC2=C/C(=N/S(=O)(=O)c3ccccc3)c3ccccc3C2=O)cc1 | -0.5 | 99.0* | 33.3 | 0.3
Nc1nc(Nc2ccc3ncccc3c2)nc2c1ncn2-c1ccccc1 | 51.9* | 32.6* | -10.3 | 1.0
CCCC(=O)NC(=S)Nc1cccc([N+](=O)[O-])c1 | -0.3 | 4.1 | -15.6 | -1.0
CC(=O)c1c(C)[nH]c(C(=O)COC(=O)c2ccc3c(c2)OCO3)c1C | -0.1 | -2.3 | -4.4 | 1.9
NS(=O)(=O)c1ccc(CNc2ccc3ncc(-c4ccccc4F)n3n2)cc1 | 0.0 | 33.8* | 16.7 | -0.1
O=C(NCc1cccc(C(F)(F)F)c1)c1csc(Nc2ccc(N3CCOCC3)cc2)n1 | 0.1 | 51.4* | 22.1 | 2.6
O=[N+]([O-])c1ccc(N2CCOCC2)cc1Sc1nc2ccccc2[nH]1 | -0.1 | -0.6 | 3.5 | 1.1
CC(=O)C(Cc1ccccc1)NC(=O)CN(C)c1ccc2ccccc2c1 (configuration not stated) | 0.0 | 1.8 | 0.3 | 1.0
C=CC[n+]1c(Nc2ccc(NC(C)=O)cc2)sc(C)c1-c1ccccc1 | -0.2 | 32.6* | 13.5 | 0.3
O=[N+]([O-])c1cccc(-c2nnc(-c3cccc(S(=O)(=O)N4CCOCC4)c3)o2)c1 | -0.1 | -4.2 | 2.1 | -0.8
COc1ccc(CC(=O)NCc2nc(-c3ccc(C)cc3)no2)cc1OC | 0.0 | -4.0 | -0.3 | -1.1
CCOC(=O)c1ccccc1NC(=O)C(C)N(c1ccc(Cl)cc1)S(C)(=O)=O (configuration not stated) | 0.3 | 3.5 | 13.5 | -1.8
O=C1c2ccccc2C(=O)N1c1ncc(Cc2cc(Cl)ccc2Cl)s1 | -0.1 | 9.4 | 9.3 | -0.9
